From the supplement of paper PMC6089552
Hit rate of the full screen: of about 3,200 compounds, about 300 (9.4%) showed activity. The full list was thinned out, with actives kept by preference.

System: A673/TR/shEF
Test: cell viability (LOESS-normalised, relative to median of negative controls) (log2 ratio); higher = more viable cells (less compound effect), active = hit call of the paper (over 3 MAD below the median)
Details: treatment time: 72 h
How it was run: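 Doxycycline, present or absent from 24 h before compounds, was used to induce EWS-FLI1 shRNA knockdown in A673/TR/shEF Ewing sarcoma cells at 1,500 per well in 384-well plates. Cells then received library compounds at two or more concentrations, or DMSO controls, for three days. Viability was measured by CellTiter-Glo luminescence on an Envision reader, and per-plate LOESS correction, division by the negative-control median and log2 transformation followed.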

[1] = 0.25 µM, library screen: screen1, EWS-FLI1 expression: high (no doxycycline)
[2] = 0.25 µM, library screen: screen1, EWS-FLI1 expression: low (doxycycline-induced shRNA knockdown)
[3] = 2.5 µM, library screen: screen1, EWS-FLI1 expression: high (no doxycycline)
[4] = 2.5 µM, library screen: screen1, EWS-FLI1 expression: low (doxycycline-induced shRNA knockdown)
[5] = 0.25 µM, library screen: screen2, EWS-FLI1 expression: high (no doxycycline)
[6] = 0.25 µM, library screen: screen2, EWS-FLI1 expression: low (doxycycline-induced shRNA knockdown)
[7] = 2.5 µM, library screen: screen2, EWS-FLI1 expression: high (no doxycycline)
[8] = 2.5 µM, library screen: screen2, EWS-FLI1 expression: low (doxycycline-induced shRNA knockdown)
[9] = 0.103 µM, library screen: screen3, EWS-FLI1 expression: high (no doxycycline)
[10] = 0.103 µM, library screen: screen3, EWS-FLI1 expression: low (doxycycline-induced shRNA knockdown)
[11] = 0.308 µM, library screen: screen3, EWS-FLI1 expression: high (no doxycycline)
[12] = 0.308 µM, library screen: screen3, EWS-FLI1 expression: low (doxycycline-induced shRNA knockdown)
[13] = 0.926 µM, library screen: screen3, EWS-FLI1 expression: high (no doxycycline)
[14] = 0.926 µM, library screen: screen3, EWS-FLI1 expression: low (doxycycline-induced shRNA knockdown)
[15] = 2.8 µM, library screen: screen3, EWS-FLI1 expression: high (no doxycycline)
[16] = 2.8 µM, library screen: screen3, EWS-FLI1 expression: low (doxycycline-induced shRNA knockdown)
[17] = 8.3 µM, library screen: screen3, EWS-FLI1 expression: high (no doxycycline)
[18] = 8.3 µM, library screen: screen3, EWS-FLI1 expression: low (doxycycline-induced shRNA knockdown)
[19] = 25 µM, library screen: screen3, EWS-FLI1 expression: high (no doxycycline)
[20] = 25 µM, library screen: screen3, EWS-FLI1 expression: low (doxycycline-induced shRNA knockdown)
[21] = 0.025 µM, library screen: screen2, EWS-FLI1 expression: high (no doxycycline)
[22] = 0.025 µM, library screen: screen2, EWS-FLI1 expression: low (doxycycline-induced shRNA knockdown)
[23] = 25 µM, library screen: screen2, EWS-FLI1 expression: high (no doxycycline)
[24] = 25 µM, library screen: screen2, EWS-FLI1 expression: low (doxycycline-induced shRNA knockdown)

Measured: cell viability (log2)

CC(=O)O[C@H]1CC[C@]2(C)C3=CC(=O)[C@@]4(C)C(C[C@@H]5OC6(OCC(C)CC6Br)[C@@H](C)[C@@H]54)C3CC[C@H]2C1 (some centres undefined)
inactive: [1] 0.0329 | [2] 0.0911 | [3] 0.172 | [4] 0.139

CC(C)(C)OC(=O)C(C)(N)c1ccc(Cl)cc1 (centres undefined)
inactive: [5] 0.157 | [6] 0.0841 | [7] 0.151 | [8] 0.141

CCN(CCO)CCCOc1ccc2c(Nc3cc(CC(=O)Nc4cccc(F)c4)[nH]n3)ncnc2c1
inactive: [10] -0.0648 | [12] -0.00388 | [14] -0.0458 | [18] -0.0257 | [20] -0.0482
active: [9] -0.49 | [11] -0.395 | [13] -0.452 | [15] -0.473 | [16] -0.112 | [17] -0.446 | [19] -0.681

C#Cc1cccc(Nc2ncnc3cc(OCCOC)c(OCCO)cc23)c1
inactive: [9] -0.021 | [10] 0.0228 | [11] -0.00557 | [12] 0.0307 | [13] -0.00846 | [14] 0.063 | [15] 0.0648 | [16] 0.0201 | [17] -0.0295 | [18] 0.0604 | [19] -0.0784 | [20] -0.0862

O=C(CSc1nc2ccccc2[nH]1)c1ccc(OC(F)F)cc1
inactive: [1] 0.0646 | [2] 0.0338 | [3] 0.169 | [4] -0.104

CN1CCN(CC(=O)N2c3ccccc3Sc3ccccc32)CC1
inactive: [1] 0.172 | [2] 0.134 | [3] 0.173 | [4] 0.343

CNC(=O)c1c(F)cccc1Nc1nc(Nc2cc3c(cc2OC)CCN3C(=O)CN(C)C)nc2[nH]ccc12
active: [11] -0.215 | [13] -0.468 | [15] -0.729 | [16] -0.119 | [17] -0.785 | [18] -0.103 | [19] -1.04 | [20] -0.185
inactive: [9] -0.00474 | [10] 0.0229 | [12] -0.0133 | [14] -0.047

CCOC(=O)C1=C(C)N=C2SC(C)C(=O)N2C1c1ccc(OC)cc1 (centres undefined)
inactive: [1] 0.148 | [2] 0.0319 | [3] 0.107 | [4] 0.0438

NC(C(=O)O)c1cccc(O)c1 (centres undefined)
inactive: [5] 0.144 | [6] 0.0441 | [7] 0.145 | [8] 0.0975

C[C@@H]1CC[C@@]23CCC4(C)[C@@](C=CC5[C@@]6(C)CC[C@H](O)C(C)(C)C6CC[C@]54C)(OC2=O)C3[C@H]1C (some centres undefined)
inactive: [1] 0.00363 | [2] -0.0167 | [3] 0.0828 | [4] -0.0285

COCCOC(=O)C1=C(C)NC(=S)NC1c1ccccc1 (centres undefined)
inactive: [1] 0.0342 | [2] 0.00808 | [3] 0.0869 | [4] 0.0951

C=C(C)C1Cc2c(cc3oc(CO)cc(=O)c3c2O)O1 (centres undefined)
inactive: [1] 0.0482 | [2] -0.012 | [3] 0.067 | [4] 0.013

CCc1c2c(nc3ccc(OC(=O)N4CCC(N5CCCCC5)CC4)cc13)-c1cc3c(c(=O)n1C2)COC(=O)[C@]3(O)CC
active: [13] -0.241 | [15] -1.31 | [16] -0.173 | [17] -1.95 | [18] -0.414 | [19] -2.57 | [20] -0.647
inactive: [9] 0.00275 | [10] 0.0626 | [11] -0.0633 | [12] 0.00509 | [14] 0.026

CC[C@@]1(O)C(=O)OCc2c1cc1n(c2=O)Cc2cc3cc(O)ccc3nc2-1
active: [1] -1.78 | [2] -0.267 | [3] -4.23 | [4] -1.06

CC[C@@]1(O)C(=O)OCc2c1cc1n(c2=O)Cc2cc3c(CN(C)C)c(O)ccc3nc2-1
inactive: [10] -0.0171
active: [9] -0.373 | [11] -1.79 | [12] -0.321 | [13] -2.4 | [14] -0.459 | [15] -3.72 | [16] -0.844 | [17] -4.21 | [18] -1.11 | [19] -4.26 | [20] -1.44

C=CC(C)(O)CC/C=C(\C)CCC=C(C)C (centres undefined)
inactive: [1] 0.0873 | [2] 0.0984 | [3] 0.22 | [4] 0.113

COc1cc(OC)c(C2NC(=S)NC(C)=C2C(=O)Nc2ccccc2Cl)cc1OC (centres undefined)
inactive: [1] 0.0713 | [2] 0.0952 | [3] 0.0303 | [4] 0.0128

CC(C)C[C@H](NC(=O)OCC1c2ccccc2-c2ccccc21)C(=O)O
inactive: [1] 0.0635 | [2] 0.0579 | [3] 0.116 | [4] -0.00318

CC(C)CCCC(C)C1CCC2C3CCC4CC(=O)CCC4(C)C3CCC12C (centres undefined)
inactive: [1] 0.027 | [2] 0.0292 | [3] 0.169 | [4] 0.017

C/C1=C\CC/C(C)=C/CC(C)(C)/C=C/C1
inactive: [1] 0.0853 | [2] 0.0875 | [3] 0.112 | [4] 0.0862

Cc1ccc(C(C)C)cc2c(C)ccc1-2
inactive: [1] 0.0556 | [2] -0.0467 | [3] 0.0686 | [4] 0.0228

C=C1CCC2C(CC2(C)C)C(=C)CCC1=NO (centres undefined)
inactive: [1] 0.105 | [2] 0.00367 | [3] 0.133 | [4] 0.0769

CC(C)=CCc1c(O)cc(C)oc1=O
inactive: [1] 0.0912 | [2] -0.0147 | [3] 0.109 | [4] -0.0401

O=c1[nH]cc(F)c(=O)[nH]1
active: [23] -0.375
inactive: [21] 0.207 | [22] 0.0564 | [9] 0.0782 | [10] 0.0161 | [1] 0.0591 | [2] -0.00519 | [5] 0.172 | [6] 0.0764 | [11] 0.113 | [12] 0.0726 | [13] 0.13 | [14] 0.0535 | [3] 0.0991 | [4] 0.0157 | [7] 0.104 | [8] 0.00707 | [15] 0.139 | [16] 0.018 | [17] 0.0774 | [18] 0.0748 | [24] -0.051 | [19] -0.0664 | [20] -0.00616

CN1C[C@H](O)[C@@H](O)[C@H](O)[C@H]1CO
inactive: [5] -0.0352 | [6] 0.0677 | [7] 0.0611 | [8] 0.0287

CCC1(c2ccccc2)NC(=O)N(C)C1=O (centres undefined)
inactive: [1] 0.0606 | [2] 0.0208 | [3] 0.107 | [4] 0.103

CCC1(c2ccccc2)C(=O)NCNC1=O
inactive: [9] 0.0813 | [10] 0.0528 | [1] 0.0645 | [2] 0.0903 | [5] 0.00606 | [6] 0.00378 | [11] 0.122 | [12] 0.128 | [13] 0.168 | [14] 0.0786 | [3] 0.179 | [4] 0.204 | [15] 0.146 | [16] 0.0526 | [17] 0.0966 | [18] 0.0601 | [19] 0.121 | [20] 0.121
active: [7] -0.197 | [8] -0.337

O=C1NC(=O)C(c2ccccc2)(c2ccccc2)N1
inactive: [9] 0.0587 | [10] -0.0104 | [1] 0.0952 | [2] 0.161 | [5] 0.143 | [6] 0.0547 | [11] 0.0798 | [12] 0.0371 | [13] 0.05 | [14] 0.0456 | [3] 0.145 | [4] 0.128 | [7] 0.044 | [8] 0.0796 | [15] 0.0207 | [16] 0.0711 | [17] -0.00351 | [18] 0.0628 | [19] 0.0771 | [20] 0.0956

N#Cc1c2c(c(NCCCO)n3c1nc1ccccc13)CCC2
inactive: [1] 0.146 | [2] 0.012 | [3] 0.0888 | [4] -0.0597

COc1cc(O)c2c(=O)cc(C)oc2c1CC=C(C)C
inactive: [1] 0.113 | [2] 0.0803 | [3] 0.117 | [4] 0.16

COc1ccc(C(=O)c2ccc(O)cc2O)c(O)c1
inactive: [1] 0.0224 | [2] 0.0701 | [3] 0.116 | [4] 0.108

COc1ccc(CN2CCN(Cc3cccc([N+](=O)[O-])c3)CC2)cc1OC
inactive: [1] 0.0511 | [2] 0.032 | [3] 0.111 | [4] 0.138

COc1cc2c(cc1OC)-c1cc3ccc(OC)c(OC)c3c[n+]1CC2
inactive: [1] 0.021 | [2] 0.0361 | [3] -0.0191 | [4] 0.0646

COc1ccc2cc3[n+](cc2c1OC)CCc1cc2c(cc1-3)OCO2
active: [7] -0.318 | [23] -1.53 | [24] -0.365
inactive: [21] 0.0792 | [22] 0.0888 | [1] 0.0876 | [2] 0.0916 | [5] 0.139 | [6] 0.0365 | [3] -0.0264 | [4] 0.141 | [8] -0.00212

COc1ccc2c(=O)c(-c3cc4c(cc3OC)OCO4)coc2c1
inactive: [1] 0.0588 | [2] -0.078 | [3] 0.0766 | [4] 0.0171

COC1=CC(=O)C(O)=C/C1=C/C=C/c1ccccc1
inactive: [1] 0.0854 | [2] 0.141 | [3] 0.097 | [4] 0.125
